Data on 40 molecules can be found in PubChem BioAssay (NCATS).

The structures appear in SMILES notation. Records with an inconclusive call do not appear. A call without a number means that no potency is given here. The source made the active and inactive calls. Calls follow the shape of the dose curve; as a rule, active = well fitted inhibition curve with a large enough effect; inconclusive = small, poorly fitted or top-dose-only effect; inactive = no such curve, though single readings can be large or run the other way. Where a SMILES comes first, the peptide text is derived from it.
Potency is read from the fitted curve at half-maximal effect.

The test can be described thus: qHTS assay for measurement of the activity of small molecule inhibitors on Zika virus induced Caspase-3 activity in human iPSC derived neural progenitor cells (hNPCs) (AID 1224857). Also: nearly all actives have a fitted effect of over 65% in size. Particulars: hNPCs ZIKV-induced caspase-3/7, Caspase-Glo luminescence, 6 h; series mostly up to 45.7 µM. The source says: National Center for Advancing Translational Sciences [NCATS]
Johns Hopkins University School of Medicine
Increase in the Caspase-3 activity indicates an activation of apoptosis cell death pathway caused by Zika virus infection in certain types of neuronal cells including human neural progenitor cells (hNPCs), astrocytes, and astrocytoma cell line (SNB-19). This cell-based caspase-3 activity assay measures the increased caspase-3 activity in the human iPSC derived neural progenitor cells (hNPCs) after a 6-hour Zika virus infection with a luminescence readout. A decrease in the luminescence signal in this assay by small molecule treatment indicates an inhibitory effect of that small molecule on the Zika virus induced caspase-3 activity that may correlate with its effect on reduction of Zika virus caused cell death.
The medium for hNPCs consists of DMEM/F12, N2 supplement (ThermoFisher, Cat.# 17502048), NEAA (ThermoFisher, Cat. # 11140050), 2 ug/ml heparin, 2 uM cyclopamine, and B27 (ThermoFisher, Cat. # 17504044). A Caspase-Glo 3/7 assay kit (catalog number G8092; Promega, Madison, WI) was used to detect caspase-3 activity induced by Zika virus infection in human cells. The reagent mixture was reconstituted as described in the protocol from the manufacturer. Polystyrene tissue culture treated and PDL coated white plates were obtained from Greiner Bio-One (Monroe, NC). Cells were seeded in 384- or 1536-well assay plates and cultured at 37 C with 5% CO2 for 16 to 20 hours. The typical cell seeding density in the 1536-well plate assay is 350 cells/well in 3 ul medium for hNPCs in tissue culture treated plates. Compounds were added to cells and incubated for one hour before addition of ZIKV solution to cells (2 FFU/cell). After incubation at 37 C with 5% CO2 for 6 hours, the reagent mixture of Caspase-Glo 3/7 assay kit was added to each well, followed by incubation at room temperature for 30 minutes. The luminescence intensity of the assay plates was measured using a ViewLux plate reader (PerkinElmer). Data were normalized by using the cell-containing wells without ZIKV as a negative control (0% induction of caspase 3/7 activity) and wells containing ZIKV infected cells (Caspase-3 activity induced) as a positive control (100% induction of caspase 3 activity). The percentage inhibitions of the increased Caspase-3 activity by small molecule inhibitors were then calculated.
In general terms: In qHTS, concentration-response curves come from the screen itself.
`Cn1cc(S(C)=O)c(=O)c2ccc(F)cc21` (stereo not given): the Potency result is “inactive”.

For the molecule `CC(=O)N[C@@H](CO)C(=O)N[C@@H](CC(=O)O)C(=O)N[C@@H](CCCCN)C(=O)N1CCC[C@H]1C(=O)O` (Ac-SDKP-OH), the Potency entry was “inactive”.

With `CC(C)=CCC/C(C)=C/CC/C(C)=C/C(=O)OCC(=O)[C@@]1(O)CC[C@H]2[C@@H]3CCC4=CC(=O)C=C[C@]4(C)[C@H]3[C@@H](O)C[C@@]21C`, the Potency result is “inactive”.

Turning to `COc1ccc(/C(C)=C/C(=O)O)c(OC)c1`, the Potency result is “inactive”.

As to `O=C(c1cc(O)c(O)c(O)c1)c1ccc(O)c(O)c1O`, the Potency result was “inactive”.

Consider `O=C1Nc2ccccc2C1(c1ccc(O)cc1)c1ccc(O)cc1`, for which the Potency result is “inactive”.

As to `CC(=O)OCC(=O)Nc1cc(C#N)cc(NC(=O)COC(C)=O)c1Cl`, the Potency entry is “inactive”.

As to `CC(C)(C)C(=O)OCOC(=O)C1N2C(=O)CC2S(=O)(=O)C1(C)C` (stereo not given), the Potency result was “inactive”.

For the molecule `O=C(CCC1CCN(Cc2ccccc2)CC1)c1ccc2c(c1)NCCCC2`, the Potency entry was “inactive”.

As for `O=C(OCC1(COC(=O)c2cccnc2)CCCC(COC(=O)c2cccnc2)(COC(=O)c2cccnc2)C1O)c1cccnc1`, the Potency entry was “inactive”.

For `N#C/C(=C1/SC[C@@H](c2ccc(Cl)cc2Cl)S1)n1ccnc1`, the Potency entry was “inactive”.

Regarding `COC(=O)C1=C(C)NC(C)=C(C(=O)OCCc2ccc(N3CCN(C(c4ccccc4)c4ccccc4)CC3)cc2)C1c1cccc([N+](=O)[O-])c1` (stereo not given), the Potency entry is “inactive”.

Turning to `CC(C(O)c1ccccc1)N(C)CCOC(c1ccccc1)c1ccccc1` (stereo not given), the Potency result is “inactive”.

In the case of `O=C(Nc1ccc(Cl)cc1)Nc1ccc(Cl)c(Cl)c1`, the Potency result is “inactive”.

With `O=C1CC2(CCCC2)CC(=O)N1`, the Potency result is “inactive”.

In the case of `NC(=O)NS(=O)(=O)c1ccc(Cl)cc1`, the Potency entry was “inactive”.

On to `CO[C@@H]1[C@@H](OC)[C@H](C)[C@@](O)(CC(=O)O)O[C@H]1[C@H](C)[C@H]1O[C@@]2(CC[C@@](C)([C@H]3CC[C@@](C)([C@@H]4O[C@@H]([C@H]5O[C@](C)(O)[C@H](C)C[C@@H]5C)C[C@@H]4OC4C[C@H](OC)[C@@H](OC)[C@H](C)O4)O3)O2)C[C@H](O)[C@H]1C` (stereo not given in full), for which the Potency result is “inactive”.

Consider `COc1ccc([C@@H]2Sc3ccccc3NC(=O)[C@@H]2O)cc1`, for which the Potency result is “inactive”.

Regarding `CC(C)(C)c1ccc(O)c(O)c1`, the Potency was 35.5 µM (active).

For the molecule `Cc1ccc(Cl)c(OCC(O)CNC(C)(C)C)c1` (stereo not given), the Potency entry is “inactive”.

For the molecule `CCCCC(CC)CNC(=O)CC(C)OC(=O)CCC(=O)O` (stereo not given), the Potency entry was “inactive”.

As to `O=C(NN1CCCC1)NS(=O)(=O)c1ccc(Cl)cc1`, the Potency result was “inactive”.

Regarding `CN1Cc2cc(C(=O)N3CCC(C4CCNCC4)CC3)ccc2NC(CC(=O)O)C1=O` (stereo not given), the Potency entry is “inactive”.

Regarding `O=C(Oc1ccccc1)c1cccc(C(=O)Oc2ccccc2)c1`, the Potency result was “inactive”.

For the molecule `CCCCC(CC)COC(=O)c1ccccc1C(=O)O` (stereo not given), the Potency entry is “inactive”.

Regarding `CSCC[C@H](NC(=O)[C@H](Cc1c[nH]c2ccccc12)NC(=O)CCNC(=O)OC(C)(C)C)C(=O)N[C@@H](CC(=O)O)C(=O)N[C@@H](Cc1ccccc1)C(N)=O`, the Potency entry is “inactive”.

For the molecule `CCOC(=O)N1CCC(n2c(=O)[nH]c3cc(Cl)ccc32)CC1`, the Potency result is “inactive”.

Take `CC(=O)c1ccc(O)c(C(N)=O)c1`: the Potency entry is “inactive”.

With `NC(N)=NCCCCN=C(N)N`, the Potency result was “inactive”.

Turning to `CC[N+](CC)(CC)CCOC(=O)C(C1CCCC1)C1CCCC1`, the Potency entry is “inactive”.

For the molecule `Cc1cc2nc3ccc(=[N+](C)C)cc-3sc2cc1N`, the Potency result is “inactive”.

For the molecule `O=C(O)CNC(=O)CNC(=O)CNC(=O)CSC(=O)c1ccccc1`, the Potency result was “inactive”.

Consider `Cc1sccc1Br`, for which the Potency result is “inactive”.

`CC(=O)N(CC(O)CO)c1c(I)c(C(=O)NCCO)c(I)c(C(=O)NCC(O)CO)c1I` (stereo not given): the Potency entry is “inactive”.

`CCCc1c2oc(C(=O)O)cc(=O)c2cc2c(=O)cc(C(=O)O)n(CC)c12`: the Potency entry is “inactive”.

Turning to `O=C(CCCCC(=O)Nc1c(I)cc(I)c(C(=O)O)c1I)Nc1c(I)cc(I)c(C(=O)O)c1I`, the Potency entry is “inactive”.

Consider `CC(C)(C)C(O)/C=C/c1ccc2c(c1)OCO2` (stereo not given), for which the Potency result is “inactive”.

Consider `CCC1=C[C@@H]2CN(C1)Cc1c([nH]c3ccccc13)[C@@](C(=O)OC)(c1cc3c(cc1OC)N(C)[C@H]1[C@@](O)(C(=O)OC)[C@H](OC(C)=O)[C@]4(CC)C=CCN5CC[C@]31[C@@H]54)C2`, for which the Potency entry is “inactive”.

As for `CCCc1ncc(C(=O)O)s1`, the Potency result was “inactive”.

As to `COC(=O)c1cc(Cl)ccc1OC`, the Potency entry was “inactive”.
